SKKanGAS inh: inhibitors of SKKanGAS S. pyogenes growth in kanamycin (SK-promoter or general growth effect); hit rate 1.3% among 300,000; AID 1662; inhibition, % at 7.5 µM; BacTiter-Glo, 6 h;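 active = mean replicate score, as percent of positive control median, at least 50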;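 also: strain carries kanamycin resistance gene driven by streptokinase promoter and grows in 40 µg/ml kanamycin; loss of luminescence reflects streptokinase promoter inhibition or plain growth inhibition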
NLRP3 yeast inh: NALP3 inhibition in yeast; Yeast reconstituted NLRP3/ASC/caspase-1, beta-gal luminescence, 24 h; hit rate 0.39% among 330,000; inhibition, % at 10 µM; AID 2825;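 active = inhibition of 50% or more; inactive = inhibition below 50%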
PfHsp90 yeast 2: growth inhibition of yeast expressing Plasmodium Hsp90; inhibition, % at 9.4 µM; S. cerevisiae expressing PfHsp90, BacTiter-Glo ATP, 48 h; yeast lacking PDR1 and PDR3 efflux regulators; hit rate 0.32% among 310,000;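 active = every replicate shows inhibition above about 80%, whatever the replicate mean, limit read from the data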
tim23-1 inh: inhibits growth of tim23-1 mutant yeast | S. cerevisiae tim23-1 growth, BacTiter-Glo luminescence, 24 h | inhibition, % at 20 µM | hit rate 1.3% among 330,000;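 active = growth inhibition of the mutant yeast at or above 50%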;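 also: temperature-sensitive mutant grown at 25 °C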
tim10-1 inh: inhibits growth of tim10-1 mutant yeast. S. cerevisiae tim10-1 ts strain growth, BacTiter-Glo, 24 h. inhibition, % at 20 µM. hit rate 2.2% among 330,000;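 active = inhibition of at least 40%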;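 also: mutant grown at 25 °C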
TIM10 inh: inhibits growth of TIM10 yeast strain; S. cerevisiae TIM10 strain growth, BacTiter-Glo luminescence, 24 h; inhibition, % at 10 µM; hit rate 1.4% among 330,000; AID 463195;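 active = inhibition of 40% or more at the single tested concentration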;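 also: wild-type TIM10 isogenic control strain grown at permissive 25 °C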
tim23-1 conf: confirmation of tim23-1 mutant yeast growth inhibitors; shares compounds with tim23-1 inh; hit rate 83% among 4,400; S. cerevisiae tim23-1 growth, BacTiter-Glo luminescence, 24 h; inhibition, % at 20 µM;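 active = inhibition above about 39% in either of two replicate wells at 20 µM, limit read from the data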;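 also: temperature-sensitive tim23-1 mutant grown at 25 °C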
Each line names hits and unclear results; the compound was inactive in the other large screens (follow-up assays come after a bar, where shown). Only some compounds are listed: those with a hit (about 4.5% of all), similar ones and a draw of the others.

O=C(c1cc2ccccc2oc1=O)N(Cc1ccco1)C1CCS(=O)(=O)C1 (configuration not stated)	tim23-1 inh 93.9 | tim23-1 conf inactive
CCc1nc(SCc2ccccn2)c2c(=O)n(C)c(=O)n(C)c2n1	tim23-1 inh 55 | tim23-1 conf 50
Cc1ccc(-c2nnc(N(C)C(=O)c3cccnc3)s2)cn1	none
CCCCc1nnc(NC(=O)Cc2ccc(S(=O)(=O)N3CCOCC3)s2)s1	none (no result: SKKanGAS inh)
Cc1ccc2c(c1)/C(=C/c1ccccc1C)C(=O)N2	tim23-1 inh 52.7 | tim23-1 conf 42.0
O=Cc1cnc2ccccc2c1-c1ccccc1	tim23-1 inh 63.5 | tim23-1 conf 57.5
COc1ccc(CCC(=O)Nc2ccc(C(=O)c3ccncc3)cc2)cc1	none
CC(C)CCn1c(=O)c2sccc2n2c(CCCC(=O)N3CCC(N4CCCCC4)CC3)nnc12	none
CN(c1ccc(C(=O)Nc2ccc(CC#N)cc2)cc1)S(C)(=O)=O	tim23-1 inh 94.1 | tim23-1 conf inactive
O=C(O)CC/C(=N\NC(=O)c1ccncc1)c1ccccc1	none
CC1(C)CC(=O)C=C(c2ccc(I)cc2)C1	tim23-1 inh 51.3 (no result: SKKanGAS inh) | tim23-1 conf 40.7
CCc1nc2ccc(C(=O)NCCc3ccc(OC)c(OC)c3)cc2nc1CC	none
O=C(O)CN1C(=O)/C(=C\c2cc(Br)ccc2OCc2ccc([N+](=O)[O-])cc2)SC1=S	tim23-1 inh 53.3 | tim23-1 conf 71.5
C(=N\N1CCN(C2c3ccccc3-c3ccccc32)CC1)/c1ccccn1	tim23-1 inh 54.3 | tim23-1 conf inactive
CCCC(=O)n1nc(-c2ccco2)nc1SCc1ccccc1	tim23-1 inh 54 | tim23-1 conf 52
O=[N+]([O-])c1ccc(S(=O)(=O)N/N=C/c2ccsc2)cc1	none
COc1cc(C2C(C#N)=C(N)OC3=C2C(=O)CC(C)(C)C3)cc([N+](=O)[O-])c1O (configuration not stated)	none
CCc1ccc2c(c1)/C(=N/N(C)C(=S)NC)C(=O)N2	none
O=C(CSc1nc(=O)n(CCCN2CCOCC2)c2c1CCC2)Nc1ccccc1F	none
O=C(Nc1ccc(-c2nc3ncccc3o2)cc1)c1ccc([N+](=O)[O-])o1	tim23-1 inh 65 | tim23-1 conf 83
O=C(NOC(=O)c1ccccc1)c1ccccc1	tim23-1 inh 64.4 | tim23-1 conf inactive
CC(C)CN1C(=O)c2ccc(NC(=O)c3ccco3)cc2C1=O	tim23-1 inh 52.4 | tim23-1 conf 52.9
O/N=C/c1cccc[n+]1CCCCCC[n+]1ccccc1/C=N/O	none
COc1cccc(CNC(=O)C(CC(C)C)NC(=O)c2ccccc2C)c1 (configuration not stated)	none
CC1CCCCN1C(=O)c1cc(-c2ccc3c(c2)OCO3)on1 (configuration not stated)	tim23-1 inh 92.0 | tim23-1 conf inactive
COc1cc(S(C)=O)ccc1-c1nc2ncccc2[nH]1 (configuration not stated)	none (no result: SKKanGAS inh)
COc1cc(NC(=O)COC(=O)CO/N=C(\C)c2ccc3c(c2)OCO3)cc(OC)c1OC	none
O=C(Nc1cccc(Cl)c1)C1=Cc2cc(Cl)ccc2OC1	none
CCC(C)n1c(=O)c(C(=O)Nc2ccccc2S(N)(=O)=O)c(O)c2ccccc21 (configuration not stated)	tim23-1 inh 54.4 | tim23-1 conf inactive
COC(=O)c1cc2ccc(OC)cc2c2cc(OC)c(OC)cc12	none (no result: SKKanGAS inh)
COc1ccc(/C=C2\C(=O)OCc3cc(OC)c(OC)cc32)cc1OC	none
Cc1c(C(=O)N(Cc2cccc(Br)c2)C2CCS(=O)(=O)C2)oc2ccc(F)cc12 (configuration not stated)	none
CCCc1nn(-c2ccccc2)c2c1C(c1cccs1)C(C#N)=C(N)O2 (configuration not stated)	tim23-1 inh 51.3 | tim23-1 conf 43.7
Cc1nn(-c2ccccc2)c2c1C(c1ccco1)C(C#N)=C(N)O2 (configuration not stated)	none
CCCCN(CC)c1nc(N)c2c(N)nc(OCC)cc2c1C#N	tim23-1 inh 56 | tim23-1 conf 44
COc1ccc(O)c(C(=O)c2cnn(C(=O)c3cccc(N(C)C)c3)c2)c1	tim23-1 inh 58 (no result: SKKanGAS inh) | tim23-1 conf 57
COc1ccc(NC(=O)CN2C(=O)C(=O)N(C3CCCC3)C2=O)c(OC)c1	none (no result: SKKanGAS inh)
CCCC(=O)Nc1cc(C)c(NC(=O)c2cccs2)cn1	none

Source: PubChem BioAssay (several laboratories)
